Measured values taken from ChEMBL document CHEMBL4513216, “Probing the Open Global Health Chemical Diversity Library for Multistage-Active Starting Points for Next-Generation Antimalarials” (ACS Infect Dis, 2020).
Out of some 69,000 compounds screened, about 8,600 (12%) showed an effect of 50% or more. The list comes from a sample in which strong results are over-represented; it also holds similar structures and randomly drawn compounds.

Each compound was assayed on Plasmodium berghei (assay: Screen against P. berghei liver stage (PbLuc), transformed with Luciferase, at 10uM). Conditions: tested at 10 uM.
Type: functional, HepG2

SMILES	INHIBITION
CC(C)c1cc(C(=O)NCCc2nc(-c3ccncc3)n[nH]2)[nH]n1	5.7%
CSCC(CCO)Nc1cccc(C(F)(F)F)n1 (stereo unspecified)	22.8%
CCn1cnnc1C1CCN(C(=O)c2ccoc2C)CC1	-5.07%
CN(C)[C@@H]1CO[C@H](CNC(=O)Nc2ccccc2)[C@H]1O	11.6%
COCCOc1ccc(CNc2cnc3ccccc3n2)cn1	-43%
CN(C)S(=O)(=O)N1C[C@H]2CC[C@@H](C1)N(Cc1ccc3c(c1)OCCO3)C2	20.6%
CS(=O)(=O)N1CCC[C@]2(C[C@@H](Oc3ncccc3F)CO2)C1	26.2%
Cn1cc(-c2nc(C3CCN(CC4CC4)CC3)cc3c2ncn3C)cn1	61.5%
Cn1cc(N2CC3(CCN(CC4CCC4)CC3)OCC2=O)cn1	42.5%
Cc1nn(CCO)cc1CN1CCCC1c1nc2c(C)cccc2[nH]1 (stereo unspecified)	71.1%
CSc1ccsc1C(=O)N1CCN(CC(C)(C)O)CC1	25.3%
CN(C)C(=O)CN(C)C(=O)c1csc(Br)c1	-13.2%
CCn1cc(NC(=O)C2CCN(CC(=O)NC3CCCC3)CC2)cn1	-10.6%
CC(C)Cc1noc(CN2CCN(CCOc3ccc(Cl)cc3)CC2)n1	79.9%
COc1cccc(C2CCCN2CCCNS(C)(=O)=O)c1 (stereo unspecified)	15.3%
CCN(Cc1cccc(C(=O)Nc2cn(C)nn2)c1)[C@H]1COC[C@@H]1O	35.7%
O=C(NC1CC1)N1CC[C@H]2[C@H]1CCN2c1ncccn1	-4.82%
CC(NC(=O)N(C)CCOc1ccccc1F)c1nncn1C (stereo unspecified)	7.08%
Cc1ncc(-c2ccnc(SCCN(C)C)n2)c(-c2ccco2)n1	70.8%
CNC(=O)CN(C)C(=O)c1cc(Cl)c(I)cc1OC	45.2%
Cc1noc(C2CCCN(C(=O)c3cccc(Cl)c3)C2)n1 (stereo unspecified)	39.5%
O=c1n(Cc2cccc(C(F)(F)F)c2)nc2ncccn12	-39.3%
Cc1nc(C2CCCN2CCS(C)(=O)=O)no1 (stereo unspecified)	26.55%

SMILES	INHIBITION
O=C(NCc1ccco1)[C@H]1COC[C@H]2CN(Cc3ccoc3)C[C@H]21	25.2%
CC(C)CCN1CCc2[nH]nc(C(=O)N3CCCC3C)c2C1 (stereo unspecified)	2.58%
NC(=O)c1cccnc1N1C[C@H]2CC[C@@H](C1)N(Cc1ccccn1)C2=O	43.8%
O=C(c1ccc(N2CCCC2)nc1)N1CCCC(n2cncn2)C1 (stereo unspecified)	-29.5%
CCOC(=O)N1CC(C)=C(C)CN1C(=O)Nc1ccc(Cl)c(Cl)c1	13%
O=C(O)c1cccc(N2CCC(Oc3cccc(F)c3)CC2)n1	35%
COc1ccc(NC(=O)Cc2c(C)nn(C)c2C)cc1F	47.3%
CCOc1ccc(Cl)c(C(=O)NCCS(N)(=O)=O)n1	35.3%
CN(Cc1nnc(-c2cccs2)o1)C(C(N)=O)c1cccc(F)c1 (stereo unspecified)	-15.3%
CCN(C(=O)c1nc2c(s1)CCCN2C)C(C)C	23.6%
O=C(C[S+]([O-])Cc1ccccc1F)N1CCc2sccc2C1 (stereo unspecified)	-13.9%
Cc1csc(N2CCCN(C(=O)Cc3ccc(C)s3)CC2)n1	69.8%
Cc1nn(C2CCS(=O)(=O)C2)c(C)c1CC(=O)NCc1ccccc1Cl (stereo unspecified)	-8.9%
Cc1c(Br)cccc1C(=O)NCCC1CCCNC1 (stereo unspecified)	28.6%
N#Cc1ccccc1CN1CCc2sccc2C1	60.4%
COc1ccc(N(C)C(=O)c2cccc(S(C)(=O)=O)c2)cn1	40.7%
c1cc(-c2ccc3c(c2)C2(CCNCC2)CC3)ccn1	82.2%
CC(=O)N1CCc2c(nc(N(C)C)nc2N(C)CCO)C1	31.6%
Cc1nn(C)c2nc(C3CC3)c(Cl)c(C(=O)O)c12	23.4%
CS(=O)(=O)NC[C@@H]1OC[C@H]2CN(C(=O)c3ccccn3)CC[C@H]21	-2.17%
Fc1ccc(CN2CCO[C@H]3[C@H](OCc4ccncc4)CC[C@@H]32)cc1	92.8%
Cc1nc(-n2nc(C3CC3)cc2NC(=O)C(C)C)[nH]c(=O)c1C	93.2%
Cc1ccccc1C(=O)N1CC[C@@H](N(C)C)[C@@H]1Cc1cnn(C)c1	34.6%

SMILES	INHIBITION
O=C(Cc1ccc2c(c1)CCCC2)NCCc1ccccn1	70.7%
CCCC(=O)N1CCCC(c2cc3cccnc3c(O)n2)C1 (stereo unspecified)	25.8%
c1ccc2c(c1)CCN2c1nc(N2CCOCC2)c2nn[nH]c2n1	39.9%
CC(=O)NC1CCCN(C(=O)NCc2ccc(-n3cccn3)cc2)C1 (stereo unspecified)	0.914%
Cc1cc(C(=O)N2CCCC(c3nncn3C)C2)no1 (stereo unspecified)	36.5%
COc1ccc(CN2CCC[C@@H]3CN(C(=O)c4ccco4)C[C@@H]32)cc1	29%
CC(=O)N(C)Cc1cccc(NC(=O)CCCc2nc(C(C)C)no2)c1	-32.9%
CN(C)C(=O)N1C[C@H]2CN(Cc3cccc(F)c3)C(=O)[C@H]2C1	33%
Cc1noc(C)c1CN1C[C@@H]2C[C@H](C(=O)NCC3CC3)N(C)[C@@H]2C1	26%
O=C(N[C@@H]1C[C@@H]2CC[C@H]1C2)C1(Oc2ccc(Cl)cc2)CCNCC1	9.72%
COCCN1CCC(CNc2nc3ccccc3o2)CC1	61%
Fc1ccccc1CC1CCN(Cc2nccs2)CC1	-131%
Cc1csc2ncnc(N3CCC(Cn4cc(C(C)(C)O)nn4)CC3)c12	84.2%
O=C1C(Sc2nnnn2C2CC2)CCN1c1ccccc1Cl (stereo unspecified)	11.4%
Cc1cc(-c2nn(C)c(Cl)c2CN2CCCCC(N)C2)no1 (stereo unspecified)	48.5%
OC(CN1CCOCC1)CN1CCc2c(ncn2C2CC2)C1 (stereo unspecified)	13.5%
Cc1ccc(CNC(=O)c2nn(C)c3c2CS(=O)(=O)CC3)o1	30.8%
CN1CCC(c2cccc(Cc3ccc(F)cc3)n2)CC1	35.8%
CCc1cnc(CN(C(C)=O)C2CCN(CC3(O)CCCCC3)C2)o1 (stereo unspecified)	5.9%
Cc1nc(C)c(S(=O)(=O)NC(=O)c2sccc2C)s1	51.5%
Cc1nc(C)c2c(n1)CCN(Cc1ccsc1)CC2	-5.08%
Cc1cc(N2CCN(CCO)CC2)nc(-c2ccncc2)n1	30%
O=C1NCCN1C(CNS(=O)(=O)C1CC1)Cc1cccc(F)c1 (stereo unspecified)	20.1%

SMILES	INHIBITION
Cn1ccc(C(=O)N2C[C@H]3CCC[C@@]3(COCc3cccnc3)C2)n1	3.69%
CNC(=O)c1ccc(C2CN(C(=O)c3coc(C)n3)CCO2)nc1 (stereo unspecified)	-24.1%
CC(C)Cc1cc(C(=O)O)nc2[nH]c(=O)[nH]c(=O)c12	41.2%
CCC(=O)Nc1ccc(C(C)NC(=O)COCCOC)cc1 (stereo unspecified)	-28.4%
CSCCC(NC(=O)c1ccc2ccccc2n1)C(=O)NC1CC1 (stereo unspecified)	43.7%
CCOc1cc(CN(C)CCCC#N)ccc1OC(F)F	75.2%
Cc1nccn1[C@@H]1CC[C@@H](NC(=O)Cn2c(C)nc3ccccc32)[C@H]1O	23.9%
CCS(=O)(=O)CCSc1ccc(Cl)cc1	18.6%
Cc1nc(N2CCOCC2)nc2c1CCN(Cc1cccnc1)CC2	4.92%
CCc1nc(CN(C)C2CCN(CCC(=O)N3CCCCC3)C2)no1 (stereo unspecified)	36.1%
Cc1noc(C(C)C)c1C(=O)NCCCN1CCC(C)CC1	-12.1%
CC1CN(Cc2cccc(CNC3CCCC3)c2)CCO1 (stereo unspecified)	37.4%
CCN(CC)CCNC(=O)c1cnc(C(C)(C)C)s1	4.88%
Cc1ccnc(NC(=O)c2ccc(F)c(S(=O)(=O)NC3CC3)c2)c1	-25.4%
CCNc1cc2c(nn1)CCN(C(=O)c1ccnc(N(C)C)c1)C2	4.59%
CNCC(=O)N1CCC(c2ccnc(Nc3ccc(C)cn3)n2)C1 (stereo unspecified)	56.3%
Fc1cc(CN2CCOC3(CCOCC3)C2)ccc1OC(F)F	86.7%
CN(C)S(=O)(=O)NC(=O)CC(c1ccccc1)C(F)(F)F (stereo unspecified)	62.8%
Cc1ccc(NC2CCN(C(=O)c3ccc(F)c(C)c3)CC2)nn1	47.1%
CSCC(CCO)NC(=O)c1cccc(F)c1Cl (stereo unspecified)	65.9%
COc1ccccc1C1CNC(=O)c2nc(-c3cnn(C)c3)[nH]c2C1 (stereo unspecified)	-36.5%
CCSCCn1cc(-c2nccs2)nn1	-17.5%
Cc1nc(CC(=O)N2CCC(c3ccn4nccc4n3)CC2)cs1	23.9%

SMILES	INHIBITION
CC(C)(O)C1CCN(C(=O)Nc2nc(-c3ccccc3)ns2)CC1	58.9%
COc1ccc(OCCc2nnc(NC(C)=O)s2)cc1	20.9%
CC1CCCN(Cc2csc(-c3ncccn3)n2)CC1 (stereo unspecified)	80.8%
COc1ccc(CC(=O)NCCNS(=O)(=O)c2ccc(C)cc2)cc1	-57.5%
CSCC(CCO)NC(=O)Nc1ccc(C)cc1C (stereo unspecified)	-7.53%
O=C(NC1CCC1)[C@@H]1CC[C@@H]2[C@@H](CCN2CCc2ccccc2)O1	42.1%
O=C([C@H]1C[C@H]2OCC[C@H]2N(Cc2ccoc2)C1)N1CCCCO1	88.2%
Cn1cc(C(=O)NCc2cncc3c2CCN(c2ccccn2)C3)cn1	34%
COc1ncccc1CNC(=O)Nc1cccnc1N1CCCC1	43.3%
Cc1nc(CN2C[C@@H]3CN(C(=O)C4(C#N)CC4)C[C@@H]3C2=O)cs1	-20.2%
COc1ccccc1OC1CN(c2ccncc2)C1	38.8%
Cc1ccc(NCc2cccc3cn[nH]c23)cc1OC1CCOC1 (stereo unspecified)	-16.8%
O=C(Cn1ccnc1)N1C[C@@H]2CC[C@H](Oc3ccccc3)[C@@H]2C1	24.5%
CN(C)c1nc2c(c(N3CCCC4(CC3)CNC(=O)O4)n1)CCCC2 (stereo unspecified)	-26.8%
COCCN1CCC(CNC(=O)C2(c3cc(C)cc(C)c3)CC2)CC1	26.5%
CN(Cc1ccco1)Cc1cncc2c1CCN(c1ncccn1)C2	37%
Cc1ccc(NC(=O)c2nc3c(s2)CCCN3C(C)C)cn1	63.5%
CC1CN(C(=O)CN(Cc2ccco2)Cc2cccs2)CCO1 (stereo unspecified)	-19.9%
CC(=O)N1CCN(CC(N)=O)CC(COc2ccccc2)C1 (stereo unspecified)	-17.7%
